Assay outcomes: PubChem BioAssay, National Center for Advancing Translational Sciences (NCATS)
TGFb SMAD3 inh: blocks TGF-b signaling. Potency, µM (top dose mostly 46.1 µM), inactives show at the highest dose activity, negative = inhibition, most hits filed as inhibitors. HepG2 CAGA-GFP TGF-b/SMAD3 reporter, GFP fluorescence, 18 h; TGF-beta stimulated, 500 pg/mL final. 410,000 compounds, 1.2% hits; note: potency is the fitted concentration of half-maximal effect; % is set by controls: 0 for no effect and ±100 for the full control effect; nearly all actives have a fitted effect of over 65% in size
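HEPG2 CAGA-GFP, 1000 cells/well; 2 h settle, 37 C; cpd via pin tool; TGF-b 500 pg/mL final; 18 h, 37 C; GFP imaging ex488/em500-530; %Activity normalised to -TGF-b and +DMSO controls; CRC fit, curve class.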
S-ASM inh: blocks human secretory acid sphingomyelinase; P17405; placental ASM, HMU-PC fluorogenic substrate, 60 min; Potency, µM (top dose mostly 57.5 µM), without a hit: top-dose activity change, negative = inhibition, hits mostly inhibitors; 340,000 compounds, 0.006% hits; note: potency is the fitted concentration of half-maximal effect
Target sequence (P17405 47-631 limits assumed): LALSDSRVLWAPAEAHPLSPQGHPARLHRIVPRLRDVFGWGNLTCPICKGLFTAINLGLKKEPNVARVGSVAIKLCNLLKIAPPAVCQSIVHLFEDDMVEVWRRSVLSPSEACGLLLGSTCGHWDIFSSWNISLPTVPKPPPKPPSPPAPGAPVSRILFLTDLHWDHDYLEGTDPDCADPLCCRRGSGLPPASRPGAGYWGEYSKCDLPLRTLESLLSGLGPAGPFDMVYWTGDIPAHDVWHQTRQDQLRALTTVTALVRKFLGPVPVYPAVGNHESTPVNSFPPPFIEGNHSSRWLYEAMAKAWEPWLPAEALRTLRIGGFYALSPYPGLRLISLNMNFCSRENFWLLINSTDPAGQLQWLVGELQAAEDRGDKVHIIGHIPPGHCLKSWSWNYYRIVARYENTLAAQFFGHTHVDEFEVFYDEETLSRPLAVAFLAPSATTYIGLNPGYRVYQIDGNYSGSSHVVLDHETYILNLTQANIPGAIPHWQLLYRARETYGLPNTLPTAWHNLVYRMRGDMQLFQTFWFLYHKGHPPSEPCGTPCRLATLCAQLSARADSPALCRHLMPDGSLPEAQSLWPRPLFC
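Fluorescence read-out (Ex 386 nm, Em 447 nm) after stopping the reaction at pH 10. Enzyme: ASM from human placenta; substrate HMU-PC0, 9 uM final; 60 min, 37 °C. Compound preincubation 10 min, ambient temperature.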
HepG2 viability: kills HepG2 cells in TGF-b inhibitor counter-screen | HepG2 CAGA-GFP viability, ATP luminescence, 18 h | Potency, µM (titrated, usually from 46.1 µM), for inactives: at the top dose activity change, negative = cytotoxicity, hits mostly cytotoxic | 410,000 compounds, 0.76% hits; note: potency is the fitted concentration of half-maximal effect
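HepG2 CAGA-GFP cells (1000/well, DMEM with 1% FBS) received compound, then TGF-beta at 500 pg/mL final, and were incubated 18 hours at 37 degrees C. Viability was read by CellTiter-Glo luminescence. Media-only wells were set as complete cell-killing and DMSO as no toxicity.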
IL1B secr inh: inflammasome signaling inhibition, IL-1 beta readout; 360,000 compounds, 4.7% hits; activity change, % at 57.5 µM; THP-1 LPS/ATP IL-1B secretion, AlphaLISA, 16 h; hits give low values; in the data active = activity change below about -50%; inconclusive = mostly about -30% to -49%; note: % is set by controls: 0 for no effect and ±100 for the full control effect
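Secreted IL-1B measured by AlphaLISA bead assay after 16 h compound exposure of THP-1 cells; compounds (final up to 57.5 uM) added 1 h before LPS (250 ng/mL) and ATP (1.25 mM) stimulation; lower signal means less secretion.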
DT40 TDP1 no CPT: qHTS for Inhibitors of human tyrosyl-DNA phosphodiesterase 1 (TDP1): qHTS in cells in absence of CPT; DT40 Tdp1-/- hTDP1 cells, no CPT, ATP luminescence, 48 h; Potency, µM (series often up to 46.2 µM), inactives show top-dose activity change, negative = growth inhibition, most hits filed as inhibitors; 420,000 compounds, 15% hits; AID 686978, 2013; note: potency is the fitted concentration of half-maximal effect; % is set by controls: 0 for no effect and ±100 for the full control effect; nearly all actives have a fitted effect of over 55% in size
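A cellular qHTS used chicken DT40 cells lacking endogenous Tdp1 but carrying stably transfected human TDP1. Compounds were applied without camptothecin, and cell growth kinetics were judged by ATP-dependent luminescence after ≥48 hr.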
TDP1 cell CPT: DT40-hTDP1 cell growth loss with CPT; chicken DT40 Tdp1-/-;hTDP1 cells + 20 nM CPT, ATP luminescence, 48 h; Potency, µM (top dose mostly 46.2 µM), for inactives: top-dose activity change, negative = growth inhibition, actives largely listed as inhibitors; 420,000 compounds, 12% hits; note: potency is the fitted concentration of half-maximal effect; % is set by controls: 0 for no effect and ±100 for the full control effect; nearly all actives have a fitted effect of over 55% in size
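Cell growth measured by CellTiter-Glo luminescence after a minimum 48 h, 37 C compound exposure with 20 nM CPT in Tdp1-knockout DT40 cells stably expressing hTDP1, seeded 400/well; qHTS titration format.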
* marks the source's active call; other numbers are inactive results; ? = inconclusive; . = no result given; ! = not active in a repeat; [ ] = dose if it differs, or a comment. Sampled rows, rich in hits. Any-hit rate of the full collection: about 19%. Unless noted, calls come from the whole dose curve; as a rule, active = well fitted curve in the direction sought with a large enough effect; inconclusive = small, poorly fitted or top-dose-only effect, or another doubt; inactive = no such curve, though single readings can be large; an effect the other way counts as inactive or inconclusive.

SMILES	TGFb SMAD3 inh	S-ASM inh	HepG2 viability	IL1B secr inh	DT40 TDP1 no CPT	TDP1 cell CPT
CCOC(=O)C1CCN(C(=O)COC(=O)c2oc3ccccc3c2C)CC1	6%	1%	20%	17	-26%	-2%
Clc1ccccc1Nc1nc(NCc2ccccc2)nc2ccsc12	-9%	.	-1%	-28	9.2µM*	9.2µM*
C=CCN(C(=O)C1=NN(C2CCS(=O)(=O)C2)C(=O)CC1)c1nc(-c2ccc([N+](=O)[O-])cc2)cs1 (configuration not stated)	?	-6%	-31%	-55*	18µM*	-2%
COC(=O)c1cc(CNC(=O)c2ccncc2)cc(NC(=O)c2ccccc2Cl)c1	.	.	.	.	-10%	-4%[9.04 µM]
COc1ccc(C2/C=C\CN(C(=O)c3ccccc3)C(Cc3ccccc3)C(=O)N2Cc2ccc(F)cc2)cc1 (configuration not stated)	?	.	-32%	.	.	.
O=C(NC(=S)Nc1ccccc1N1CCN(C(=O)c2ccccc2)CC1)c1cccs1	-4%	-5%	-8%	9	?	?
CCOc1ccccc1NC(=O)COC(=O)C1CC(=O)N(c2c(C)cccc2C)C1 (configuration not stated)	13%	-5%	7%	12	-15%	-10%
COc1ccc(-n2c(-c3ccc(Cl)cc3)c[n+]3c2CCCCC3)cc1	0%	2%	-45%	0	0.73µM*	0.82µM*
CCCCCN(C(=O)CCC(=O)OCC(=O)N(CC#N)c1ccccc1)c1c(N)n(CCCC)c(=O)[nH]c1=O	1%	2%	18%	6	-5%	-3%
COc1ccccc1N1CCN(c2nc(-c3ccc(C)cc3)nc3ccccc23)CC1	-21%	.	-4%	.	23µM*	23µM*
Cc1ccc2nc(CSc3nc(C)ccc3C#N)[nH]c2c1	-1%	213%	-50%	?	32µM*	18µM*
Cc1ccn2c(Nc3ccc4c(c3)OCO4)c(-c3ccco3)nc2c1	?	.	-24%	.	?	23µM*
O=C(C1CCC1)N1CCc2cc(S(=O)(=O)N3CCN(c4ccccn4)CC3)ccc21	0%	-3%	-17%	-3	?	?
O=C1NC(=S)S/C1=C\c1ccc(SCc2ccco2)o1	?	-3%	-34%	4	?	18µM*
C[C@H](CO)N1C[C@H](C)[C@@H](CN(C)Cc2ccc(C(=O)O)cc2)Oc2c(NC(=O)C3CC3)cccc2C1=O	-5%	7%	6%	25	-6%	1%
Cc1cccc(NC(=O)N2CCC(CN3CCOCC3)CC2)c1C	7%	.	0%	.	-1%	-7%
O=C(CSc1ccc(-c2nc3ccccc3[nH]2)cn1)Nc1ccc(S(=O)(=O)N2CCCC2)cc1	?	-12%	-27%	-8	13µM*	?
Cc1c(C(=O)Nn2cnnc2)oc2ccccc12	4%	3%	-4%	26	11%	-7%
Cc1ccc2nc(-c3ccncc3)cc(C(=O)NCCc3ccc(F)cc3)c2c1	6%	7%	-9%	2	?	?
COc1ccc(CN2C(=NC(=O)c3ccccc3)SC3CS(=O)(=O)CC32)cc1OC (configuration not stated)	1%	-7%	-4%	-57*	4%	0%
Cc1ccc(CN2CCN(/N=C\C(Br)=C\c3ccccc3)CC2)cc1	-27%	0%	2%	-78*	8.2µM*	2.6µM*
CCCn1c(=O)c(C(=O)NCCc2ccccc2)c(O)c2ccccc21	8%	-6%	-3%	38	?	13µM*
CCc1ccc(CNC(=O)CCc2c(C)nn(-c3ccc(N4CCCCC4)nn3)c2C)cc1	?	.	-18%	.	?	?
COCCCn1[nH]c2c3c(ccc2c1=O)C(=O)c1ccccc1C3=O	?	-4%	-93%	-18	16µM*	16µM*
CCCCN(CCCC)/C(N)=N/c1nc(C)cc(C)n1	0%	-1%	-20%	8	?	23µM*
SMILES	TGFb SMAD3 inh	S-ASM inh	HepG2 viability	IL1B secr inh	DT40 TDP1 no CPT	TDP1 cell CPT
CC(C)C[C@H](NC(=O)c1nc[nH]c1C(=O)NCc1ccc(CNC(=O)OC(C)(C)C)cc1)C(=O)OC(C)(C)C	?	-1%	-24%	-24	16µM*	26µM*
Cc1[nH]c2ccccc2c1C1(O)C(=O)N(Cc2ccc(Cl)cc2)c2ccccc21 (configuration not stated)	.	.	-101%	.	5.2µM*	5.8µM*
O=C(OCC#CCSc1nnc(-c2cccc3ccccc23)o1)c1ccc2ccccc2c1	8%	8%	-1%	.	.	.
O=C(O)CCn1c(-c2ccccn2)nc2ccccc21	12%	0%	0%	48	-1%	29%
CCCCN1C(=O)C(CC(=O)NCC2CCCCC2)CC(C(=O)N(C(C)C)C(C)C)=C1C (configuration not stated)	-13%	.	-1%	-16	?	?
CSc1nc(C(C)C)ccc1CNC(=O)CC(C)c1ccccc1 (configuration not stated)	?	-2%	15%	18	23µM*	-25%
C#CCOCCOCCOCCNc1nc(N2CCN(C(=O)[C@H]([C@@H](C)CC)n3cc([C@@H](N)CC(C)C)nn3)CC2)nc(N2CCN(C(=O)[C@H](Cc3cc4ccccc4[nH]3)n3cc([C@@H](N)Cc4ccc(O)cc4)nn3)CC2)n1	-7%	9%	-23%	-57*	?	?
CC(=O)Nc1ccc(-c2sc(Nc3cccc4ccccc34)n[n+]2-c2ccccc2)cc1	6%	-9%	-4%	-6	-12%	?
CC(C)CCn1c(SCC(=O)NC2CCS(=O)(=O)C2)nc2cc(Cl)ccc2c1=O (configuration not stated)	-2%	1%	-2%	-18	-15%	-6%
c1ccc2c(c1)CC/C2=N/Nc1nc2ccccc2[nH]1	?	-2%	-32%	-108*	18µM*	?
CN(CCc1ccccn1)Cc1ccc(Cl)c(Cl)c1	2%	-1%	-1%	13	-6%	-1%
O=C(N/N=C/c1ccccn1)c1cc(-c2ccccc2)nc2ccccc12	10µM*	-7%	-22%	0	16µM*	?
CCOC(=O)c1c(NC(=O)CSc2nc3cccnc3n2C)sc(C(C)=O)c1C	-27%	-9%	-38%	-2	13µM*	18µM*
